Shown are actives, neighbours in structure and some others; about 5.7% of the full set was active somewhere.
VP16 counter: VP16 counterscreen qHTS for inhibitors of ROR gamma transcriptional activity; hit rate 3.5% among 310,000; AID 2546, 2010; Potency, µM (series often up to 53.6 µM), for the others: at the top dose activity, negative = inhibition, most hits filed as inhibitors; Drosophila S2 Gal4-VP16 UAS-luciferase, luminescence, 20 h;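 also: Gal4-VP16 expression switched on by copper sulfate through the metallothionein promoter; nearly all actives have a fitted effect of over 50% in size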
NPSR antagonist: qHTS Assay for Antagonists of the Neuropeptide S Receptor: cAMP Signal Transduction. Q6W5P4. CHO-NPSR cells, cAMP TR-FRET, antagonist mode. Potency, µM (highest dose often 38.3 µM), for inactives: at the highest dose activity change, negative = inhibition, hits mostly inhibitors. hit rate 1% among 220,000. AID 1461, 2008; also: nearly all actives have a fitted effect of over 50% in size
RORg inh: qHTS for inhibitors of ROR gamma transcriptional activity. Nuclear receptor ROR-gamma (Mus musculus), P51450. Drosophila S2 Gal4-RORgamma UAS-luciferase reporter, 20 h. Potency, µM (titrated, usually from 53.6 µM), for inactives: top-dose activity change, negative = inhibition, most hits filed as inhibitors. hit rate 5.4% among 310,000; also: nearly all actives have a fitted effect of over 60% in size
Target sequence (P51450 whole entry, looked up, the tested form may be a part): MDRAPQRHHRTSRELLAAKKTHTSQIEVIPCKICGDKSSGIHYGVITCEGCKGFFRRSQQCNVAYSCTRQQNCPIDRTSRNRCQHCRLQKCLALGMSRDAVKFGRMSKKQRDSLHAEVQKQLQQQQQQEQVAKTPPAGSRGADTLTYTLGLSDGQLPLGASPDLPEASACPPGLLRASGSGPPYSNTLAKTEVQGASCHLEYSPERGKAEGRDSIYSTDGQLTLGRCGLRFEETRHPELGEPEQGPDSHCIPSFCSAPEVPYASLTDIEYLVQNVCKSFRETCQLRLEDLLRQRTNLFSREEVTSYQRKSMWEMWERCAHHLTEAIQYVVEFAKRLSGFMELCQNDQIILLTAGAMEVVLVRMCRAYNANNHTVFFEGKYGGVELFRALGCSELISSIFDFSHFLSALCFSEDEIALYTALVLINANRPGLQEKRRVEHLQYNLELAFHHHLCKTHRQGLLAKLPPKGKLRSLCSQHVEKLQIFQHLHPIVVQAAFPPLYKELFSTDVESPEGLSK
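Luminescence from a UAS-regulated Photinus luciferase reporter in stably transfected Drosophila Schneider cells is measured; decreased signal marks ROR gamma inhibition. Fusion expression is induced by 700 uM copper sulfate for 20 hr.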
B2AR arrestin: qHTS assay of beta-arrestin-biased ligands of beta2-adrenergic receptor; beta-arrestin recruitment to beta2AR, cell-based reporter; Potency, µM (highest dose often 46.1 µM), for inactives: at the highest dose activation, actives largely listed as activators; hit rate 0.02% among 330,000; AID 492947, 2010;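 also: 0% = DMSO controls and full agonism = EC100 isoproterenol or metaproterenol; nearly all actives have a fitted effect of over 65% in size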
Active calls of the source: *; ? = inconclusive; . = not tested or not shown; [ ] = another dose, or the depositor's remark. Calls follow the shape of the dose curve; as a rule, active = well fitted curve in the direction sought with a large enough effect; inconclusive = small, poorly fitted or top-dose-only effect, or another doubt; inactive = no such curve, though single readings can be large; an effect the other way counts as inactive or inconclusive. Unless noted, % is scaled to controls: 0 for no effect and ±100 for the full control effect; potency is read from the fitted curve at half-maximal effect.

SMILES	VP16 counter	NPSR antagonist	RORg inh	B2AR arrestin
Cc1ccc(-n2[nH]c(C)c(C=Nc3ccc4[nH]c(=O)[nH]c4c3)c2=O)cc1	?	-25%	22%[10 µM]	0%
CCC(C)C(NC(N)=O)C(=O)Nc1ccc(C(=O)OC)cc1 (stereo not given)	-7%	12%	4%	0%
C/C(=N\Nc1nc(-c2ccccn2)nc2ccccc12)c1ccc(F)cc1	1.1µM*	-4%	0.13µM*	0%
COc1ccccc1/C=C/C(=O)NC(=S)NCC1CCCO1 (stereo not given)	?	-26%	2.8µM*	-1%
C=CCn1c(C)cc(C(=O)COC(=O)/C=C/c2c(C)nn(C3CCS(=O)(=O)C3)c2Cl)c1C (stereo not given)	.	.	.	-1%
COc1cccc(OC)c1C(=O)Nc1cc(C)nn1-c1nc2ccccc2[nH]1	?	-34%	3.5µM*	-1%
CC(/C=N/NC(=O)c1ccncc1)=C\c1ccc(C(C)C)cc1	0%	-12%[46.1 µM]	-7%	0%
CCOCCCNC(=O)C(NC(=O)Cc1cccs1)c1ccc(OC)cc1 (stereo not given)	3%	-2%	11%	0%
Cc1cc(Cl)c(OCCCn2ccnc2)c(Br)c1	?	2%	18µM*	0%
Cc1cc(C)cc(NCCC#N)c1	1%	-31%	15%	0%
C/C(CCN1CCCc2nc(C)c(C)cc21)=N\O[C@@H](C)CN1CCCc2nc(C)c(C)cc21	4%[10 µM]	.	3%[10 µM]	.
COc1cc(OC)cc(-c2nnc(NC(=O)c3ccc4c(c3)OCCO4)o2)c1	0.63µM*	.	0.32µM*	0%
CCCCNC(=S)NNC(=O)c1cc(C2CC2)nc2ccccc12	?	.	6.3µM*	5%
O=C(Nc1nccs1)c1cn(-c2ccccc2)nc1-c1ccccc1	?	?	7.1µM*	0%
COC(=O)c1ccc(COc2ccc(Cl)cc2)o1	0%	.	32%	-1%
CC(C)C(=O)NC(=O)C1CCCN1C(=O)/C=C/c1ccccc1 (stereo not given)	4%[10 µM]	.	5%[10 µM]	.
Cc1onc(-c2ccccc2)c1C(=O)N/N=C(\N)COc1ccc(Cl)cc1	1.3µM*	1%[46.1 µM]	1µM*	0%
Cc1nn(CCC(=O)O)c2nc(-c3cccnc3)cc(C(F)(F)F)c12	-3%	-26%[46.1 µM]	33%	0%
CN(C)c1ccc(C(C[N+](=O)[O-])c2c(N)n(C)c(=O)n(C)c2=O)c(F)c1C#N (stereo not given)	11µM*	.	6.3µM*	0%
OC[C@H](O)[C@H](O)[C@@H](O)[C@@H](O)[C@@H]1SC(c2ccccc2)=NN1c1ccccc1	-25%	21%	8.9µM*	-1%
